The structures appear in SMILES notation. The whole screen tested about 51,000 compounds, of which about 600 (1.2%) were called active. Inconclusive results (about 2%) are left out. Cut-off read from the data, not from the text of the source: active = potency below about 11 µM; inconclusive = mostly about 12 µM to 25 µM; inactive = weaker than that;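 the screen sought inhibitors and activators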. The full list was thinned out, with actives kept by preference.
Potency is the fitted concentration of half-maximal effect.

The subject of the assay is pyruvate kinase (Bacillus stearothermophilus). Briefly: Pyruvate Kinase. To be noted: purified pyruvate kinase, luminescence ATP production; ribose 5-phosphate activator present at AC10. As to the method:
Pyruvate kinase (partially purified from Bacillus stearothermophilus) was assayed for its ability to generate ATP from ADP using phosphoenolpyruvate (PEP) as a substrate. ATP generation was detected in a coupled reaction by luciferase-mediated luminescence, an ATP-dependent process. Pyruvate kinase substrates, PEP and ADP, were present in the assay at Km and […]-fold below Km respectively. The enzyme was assayed at an intermediate level of activity to screen for inhibitors and activators. In addition, ribose 5 phosphate, a positive modulator of pyruvate kinase, was included in the assay at AC10 in order to identify possible potentiators.
NCGC Assay Protocol Summary:
Three uL of substrate mix (final concentration, 50 mM imidazole pH 7.2, 50 mM KCl, 7 mM MgCl2, 2 mM PEP, 0.1 mM ADP, 0.7 nM ribose 5 phosphate, 0.01% Tween 20, 0.05% BSA) was dispensed into 1536 well plates. 23 nL of compound were delivered by a pin tool and 1 uL of enzyme mix (final concentration, 10 nM pyruvate kinase, 50 mM imidazole pH 7.2, 0.05% BSA) was added. After centrifugation at 1000 rpm for less than a minute, plates were incubated at room temperature for 2 hours. Three uL of detection and kinase stop mix (PKLight, Cambrex) was added, the plates centrifuged, and luminescence read by a ViewLux (Perkin Elmer) at 5 second exposure/plate. Data were normalized to the controls for AC100 stimulation (5 uM ribose 5 phosphate) and to AC100 inhibition (110 uM luteolin).
Regarding `Cc1cc(=O)oc(C)c1C(=O)Nc1cnc2ccccc2c1`, the Potency was > 57 µM (inactive).

With `C=CCn1c(C)cc(C(=O)CN2C(=O)c3ccccc3C2=O)c1C`, the Potency is 5.37 µM (active).

As to `CC(C)OC(=O)C(C#N)c1nc2ccccc2nc1N1CCN(Cc2ccc3c(c2)OCO3)CC1` (stereo unspecified), the Potency was > 25.6 µM (inactive).

For `CC1CCCCN1CC(=O)NCc1ccc2c(c1)OCO2` (stereo unspecified), the Potency is > 57 µM (inactive).

`O=C(CN1CCN(c2ccccn2)CC1)NCc1cccs1`: the Potency was > 57 µM (inactive).

Take `O=C(NCc1ccccc1)C1C(=O)N(Cc2ccccc2)C(=O)C1C1(O)CCCC1` (stereo unspecified): the Potency was > 25.6 µM (inactive).

With `O=C1Nc2c(Br)cc(Br)cc2C1(O)N1CCOCC1` (stereo unspecified), the Potency is 8.12 µM (active).

Turning to `COc1ccc(-c2cc3n(n2)CCc2nc4ccccc4n2-3)cc1`, the Potency was 1.66 µM (active).

As to `N#CCCN(CCC#N)c1nnc(-c2ccccc2)s1`, the Potency is > 25.6 µM (inactive).

Turning to `Cc1cc(C)c2nc(SCCC#N)nc(C)c2c1`, the Potency was 48.9 µM (inactive).

For the molecule `c1c2c(cc3sc(N4CCCCC4)nc13)OCCO2`, the Potency was 1.52 µM (active).

Take `COc1ccccc1NC(=O)C1=C(C)NC2=C(C(=O)CCC2)C1c1ccc(C)o1` (stereo unspecified): the Potency is > 57 µM (inactive).

With `O=C(O)CCCC(=O)Nc1ccccc1-n1ccnc1`, the Potency is > 57 µM (inactive).

For the molecule `COc1ccc2oc(C)c(NC(C)=O)c2c1`, the Potency was > 57 µM (inactive).

For `COc1ccc(-c2cn3ccsc3n2)cc1`, the Potency was 4.01 µM (active).

`Cn1c(SCc2c(F)cccc2Cl)nnc1-c1cnccn1`: the Potency is > 57 µM (inactive).

As to `O=C(NCc1ccccn1)c1cc2ccccc2oc1=O`, the Potency is > 57 µM (inactive).

In the case of `CCc1ccccc1NC(=O)CSc1nnc([C@@H](NC(=O)OC(C)(C)C)C(C)CC)o1` (stereo partly specified), the Potency is > 57 µM (inactive).

`CCN(CC)S(=O)(=O)c1ccc2nc(CSc3nnnn3-c3ccc(O)cc3)[nH]c2c1`: the Potency was > 57 µM (inactive).

`Cc1ccc(C(=O)NCC2CCCO2)o1` (stereo unspecified): the Potency is > 57 µM (inactive).

`CCN(CC)S(=O)(=O)c1cccc(C(=O)NCC(=O)OCC(=O)NCc2ccccc2)c1`: the Potency is > 57 µM (inactive).

For the molecule `COc1ccc(S(=O)(=O)N(CCCN2CCCC2=O)Cc2cc3c(C)ccc(C)c3[nH]c2=O)cc1`, the Potency was > 57 µM (inactive).

Take `O=C(CN1C(=O)C2C3C=CC(C3)C2C1=O)NCCc1ccccc1Cl` (stereo unspecified): the Potency is > 57 µM (inactive).

`COc1ccc(C(=O)N(Cc2ccc(N(C)C)cc2)C2CCS(=O)(=O)C2)cc1` (stereo unspecified): the Potency was > 57 µM (inactive).

For the molecule `COc1ccc(CCNC(=O)CN2CCC(n3nnc4cc(F)ccc43)CC2)cc1OC`, the Potency is > 57 µM (inactive).

As for `O=C(Nc1cnn(Cc2ccc(Cl)cc2)c1)C1CCCC1`, the Potency was > 57 µM (inactive).

For the molecule `CN(CCc1ccccn1)S(=O)(=O)c1ccc2c3c(cccc13)C(=O)N2`, the Potency is > 57 µM (inactive).

For the molecule `Cc1ncc(CC(=O)n2cc(C(=O)c3cc(Cl)ccc3O)cn2)s1`, the Potency was > 57 µM (inactive).

Take `O=C(c1ccccc1)N1CCN(C(=O)N2CCCCC2)CC1`: the Potency was > 57 µM (inactive).

For `Cc1cccc(NC(=O)c2ccccc2NC(=O)C(C)(C)C)n1`, the Potency was > 57 µM (inactive).

As for `O=C(Nc1ncccn1)c1cccs1`, the Potency was > 57 µM (inactive).

As for `CCOC(=O)N1CCN(CC(=O)c2c(C)[nH]c3ccccc23)CC1`, the Potency was > 57 µM (inactive).

For `O=c1c(F)cn(C2CCCO2)c(=O)n1Cc1ccccc1Cl` (stereo unspecified), the Potency was > 25.6 µM (inactive).

`CCN(Cc1cc2cc(C)ccc2[nH]c1=O)S(=O)(=O)c1ccccc1`: the Potency was > 57 µM (inactive).

Consider `Cc1ccc(NC(=O)CS(=O)CC(=O)N(c2ccccc2)C(C)C(=O)NC2CCCC2)cc1` (stereo unspecified), for which the Potency is > 57 µM (inactive).

Consider `CC(=O)c1cc2c(cc1N)OCO2`, for which the Potency was > 57 µM (inactive).

As for `COc1ccccc1N=C1SC(C)CN1C(=O)C1CCC1` (stereo unspecified), the Potency is > 57 µM (inactive).

In the case of `COC(=O)CNC(=O)c1ccc2c(c1)S(=O)(=O)c1ccccc1C2=O`, the Potency was > 57 µM (inactive).

In the case of `Fc1ccc2nc(N3CCCCC3)sc2c1`, the Potency is 41.1 µM (inactive).

Consider `COc1cc(OC)cc(C(=O)Nc2ccc(-c3nc4ccccc4o3)c(O)c2)c1`, for which the Potency is > 57 µM (inactive).

Turning to `Cc1cccc(-n2ncc3c(N4CCc5ccccc54)ncnc32)c1`, the Potency is > 57 µM (inactive).

`Cn1c(=O)c(=O)n(C)c2cc(S(=O)(=O)NCCc3ccccc3)ccc21`: the Potency is > 57 µM (inactive).

In the case of `Cc1cc(C)nc(N2CCN(c3ncnc4c3oc3ccccc34)CC2)n1`, the Potency was > 57 µM (inactive).

As for `CCOC(=O)CSC1=C(C#N)C(c2ccco2)C(C(=O)OCc2ccccc2)=C(C)N1` (stereo unspecified), the Potency was > 57 µM (inactive).

With `CC(C)(O)C#Cc1ccc(C(=O)N2CCC(C(N)=O)(N3CCCCC3)CC2)cc1`, the Potency was > 57 µM (inactive).

On to `Cc1nnc(SCC(N)=O)n1CC1CCCO1` (stereo unspecified), for which the Potency was > 57 µM (inactive).

Turning to `CCCCc1cc(=O)oc2cc(C)cc(OCc3nn[nH]n3)c12`, the Potency is > 57 µM (inactive).

Consider `C=CCn1c(COc2ccccc2)nnc1SCC(=O)NCC(=O)OCC`, for which the Potency was > 57 µM (inactive).

Turning to `COC(=O)Cc1nc2ccccc2[nH]1`, the Potency was > 57 µM (inactive).

For the molecule `N#Cc1nc(Cc2ccccc2)oc1NCCc1ccccc1`, the Potency was > 57 µM (inactive).

Consider `CC(C(=O)Nc1ccccc1-c1ccccc1)N1CCOCC1` (stereo unspecified), for which the Potency was > 57 µM (inactive).

For `CCN(CC)C(=O)CSc1nnc(-c2ccc(S(=O)(=O)NCc3ccccc3Cl)cc2)o1`, the Potency was > 57 µM (inactive).

With `O=C(NCc1ccco1)c1ccc(CS(=O)(=O)Cc2ccc(F)cc2)o1`, the Potency was > 57 µM (inactive).

For the molecule `N#Cc1ccc(OCCN2C(=O)NC3(CCSC3)C2=O)cc1` (stereo unspecified), the Potency was > 57 µM (inactive).

In the case of `Cn1c(=O)c2c(nc(N3CCCCCC3)n2CC(O)COc2ccc(Cl)cc2)n(C)c1=O` (stereo unspecified), the Potency is > 57 µM (inactive).

In the case of `CCOC(=O)C1CCN(C(=O)c2oc3ccc(S(=O)(=O)N4CCCCCC4)cc3c2C)CC1`, the Potency was > 57 µM (inactive).

`COc1ccc2[nH]c(=O)c(-c3noc(-c4ccc(F)cc4)n3)cc2c1`: the Potency is > 57 µM (inactive).

Take `CCN1CCN(C(=O)c2ccccc2N(C)S(=O)(=O)c2ccc(C)cc2)CC1`: the Potency is > 57 µM (inactive).

`Cc1ccc(Cc2nc(-c3cccc(C)c3)no2)cc1`: the Potency is > 57 µM (inactive).

As to `COc1ccc(N2C(=O)c3cccc4cccc(c34)C2=O)nn1`, the Potency is > 57 µM (inactive).

As for `CCc1ccc2oc(-c3ccc(N)cc3)nc2c1`, the Potency is 2.06 µM (active).

In the case of `Brc1cccc(-c2nnc3n2CCC3)c1`, the Potency is > 57 µM (inactive).

`CCc1nnc(NC(=O)c2nc3nccc(C)n3n2)s1`: the Potency is > 57 µM (inactive).

In the case of `COc1ccc(OC)c(N=Cc2c(O)[nH]c3ccccc23)c1`, the Potency is > 57 µM (inactive).

With `Cc1nc(SCC(=O)Nc2cc(C)on2)c2c(C)c(C)sc2n1`, the Potency was > 57 µM (inactive).

In the case of `N#Cc1nc(-c2ccc(OCc3ccccc3)cc2)oc1NCCCN1CCOCC1`, the Potency is 1.88 µM (active).

Turning to `COC(=O)c1sc(NC(=O)c2ccc(OC)cc2OC)nc1C`, the Potency is 0.093 µM (active).

Consider `COc1ccc(N=Cc2c(O)[nH]c3ccccc23)cc1OC`, for which the Potency is 4.61 µM (active).

On to `C=CCc1cccc2cc(C(=O)N3CCN(C(=O)OCC)CC3)c(=O)oc12`, for which the Potency was > 57 µM (inactive).

Take `COC(=O)c1[nH]c2ccccc2c1NS(=O)(=O)c1ccc(OC)cc1OC`: the Potency is > 57 µM (inactive).

With `COC(=O)c1ccccc1NC(=O)c1ccccc1NS(C)(=O)=O`, the Potency is > 57 µM (inactive).

Values taken from PubChem BioAssay AID361 (National Center for Advancing Translational Sciences (NCATS), 2006).
